± gives the standard deviation of the averaged measurements.

The subject of the first assay is Caenorhabditis elegans N2 infected with Nematocida parisii ERTm1. Kind of assay: progeny production relative to DMSO uninfected control; higher = more progeny despite microsporidia infection (inhibition of infection with low host toxicity). To be noted: infection time 6 days; 40 µM. The protocol:
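Bleach-synchronised C. elegans N2 L1 larvae (100 per well) were grown in 96-well plates in K-medium with 5x E. coli OP50 and 15,000 N. parisii spores/uL, plus Pandemic Response Box compound at 100 uM or 40 uM (1% DMSO), for 6 days at 21 C with shaking. Worms were stained with Rose Bengal, scanned on a flatbed scanner and counted with WorMachine. Progeny production is given as % of the DMSO uninfected control (triplicate wells), so higher values mean the compound restores progeny despite infection.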
`COc1cc(C(C)(C)CCCC(C)C)cc(OC)c1OC`: the progeny production came to 5.3 ± 1.8%.
On to `CCN1CCN(Cc2nc3ccc([N+](=O)[O-])cc3c(=O)n2-c2ccccc2F)CC1`, for which the progeny production came to 6.53 ± 2.2%.
In turn, `CC(C)Oc1cccc(NC(=O)c2ccccc2C(F)(F)F)c1` gave a progeny production of 3.26 ± 1%.
Same read-out and setting: the figure for `CN1C(=O)C(c2ccccc2)C(=O)N(c2ccccc2)c2cc(C(F)(F)F)ccc21` (centres undefined) is 3.86 ± 0.4%; for `COc1ccccc1CN[C@H]1C2CCN(CC2)[C@H]1C(c1ccccc1)c1ccccc1` it is 8.71 ± 4.8%.
Regarding `COC(=O)Nc1nc2ccccc2[nH]1`, the progeny production amounted to 9.55 ± 1.4%.
Compound `O=C(NC12CC3CC(CC(C3)C1)C2)c1cc2ccccc2[nH]1` returned a progeny production of 6.55 ± 3.2%.
Compound `NC1(C(=O)O)CCP(=O)(O)CC1` (centres undefined) came in with a progeny production of 2.95 ± 1.1%.
`C[N+]1(C)CCCC(OC(=O)C(O)(c2ccccc2)c2ccccc2)C1` (centres undefined) gave a progeny production of 12.7 ± 11%.
For `C[C@@]1(O)[C@H](O)[C@@H](CO)O[C@H]1n1ccc2c(N)ncnc21`, the progeny production amounted to 7.31 ± 1.5%.
Turning to `Nc1c(C(=O)NCc2ccco2)c2nc3ccccc3nc2n1CCN1CCCCC1`, the progeny production amounted to 6.14 ± 2.6%.
Same read-out and setting: the figure for `CCCCc1ccc(C(=O)O)nc1` is 3.89 ± 0.63%.

The same assay, now with this note: infection time 6 days; 100 µM.
The compound `COc1cc(C(C)(C)CCCC(C)C)cc(OC)c1OC` registered a progeny production of 12.1 ± 4.9%.
The same measure, in the same setting: next, `CCN1CCN(Cc2nc3ccc([N+](=O)[O-])cc3c(=O)n2-c2ccccc2F)CC1`: 16.4 ± 6.8%; `CC(C)Oc1cccc(NC(=O)c2ccccc2C(F)(F)F)c1`: 18.9 ± 12%; `CN1C(=O)C(c2ccccc2)C(=O)N(c2ccccc2)c2cc(C(F)(F)F)ccc21` (centres undefined): 8.44 ± 2%.
`COc1ccccc1CN[C@H]1C2CCN(CC2)[C@H]1C(c1ccccc1)c1ccccc1` registered a progeny production of 16.1 ± 5.7%.
The same measure, in the same setting: next, `COC(=O)Nc1nc2ccccc2[nH]1`: 19.7 ± 17%.
Take `O=C(NC12CC3CC(CC(C3)C1)C2)c1cc2ccccc2[nH]1`: the progeny production turned out to be 5.96 ± 4%.
Regarding `NC1(C(=O)O)CCP(=O)(O)CC1` (centres undefined), the progeny production came to 16.6 ± 16%.
`C[N+]1(C)CCCC(OC(=O)C(O)(c2ccccc2)c2ccccc2)C1` (centres undefined) had a progeny production of 4.14 ± 1.8%.
On the same count and under the same terms, next, `C[C@@]1(O)[C@H](O)[C@@H](CO)O[C@H]1n1ccc2c(N)ncnc21`: 15.4 ± 2%.
`Nc1c(C(=O)NCc2ccco2)c2nc3ccccc3nc2n1CCN1CCCCC1` showed a progeny production of 8.06 ± 4%.
The same measure, in the same setting: next, `CCCCc1ccc(C(=O)O)nc1`: 18.3 ± 10%.

The record behind these values is the supplement of paper PMC10732440.
